CHRM1 PAM – potentiates human M1 receptor response to acetylcholine; P11229; CHO-K1 hM1, Fluo-8 calcium fluorescence, ACh EC20; 0% = ACh EC20, 100% = maximal ACh; activation, % at 3 µM; 360,000 tested, 0.088% active; in the data active means activation above about 19%, passing the limit was not always enough
Target sequence (P11229 whole entry, looked up): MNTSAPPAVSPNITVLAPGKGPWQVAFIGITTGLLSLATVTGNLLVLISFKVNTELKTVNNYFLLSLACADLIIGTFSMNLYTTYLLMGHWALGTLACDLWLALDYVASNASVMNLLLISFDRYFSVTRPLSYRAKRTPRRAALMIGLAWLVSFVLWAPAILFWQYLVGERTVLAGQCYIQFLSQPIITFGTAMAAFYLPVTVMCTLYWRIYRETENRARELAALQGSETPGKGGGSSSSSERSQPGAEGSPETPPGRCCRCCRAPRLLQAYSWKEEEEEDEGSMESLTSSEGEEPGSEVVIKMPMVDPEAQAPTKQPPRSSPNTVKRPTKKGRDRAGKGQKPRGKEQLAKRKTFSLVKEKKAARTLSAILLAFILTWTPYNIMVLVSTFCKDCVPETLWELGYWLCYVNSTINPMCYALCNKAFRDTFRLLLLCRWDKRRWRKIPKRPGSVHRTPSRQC
M1 ag parental – M1 agonist counterscreen hit in parental CHO-K1 cells. Fluo-8 calcium fluorescence; scaled to maximal ATP response, vehicle zero. activation, % at 3 µM. 360,000 tested, 0.48% active. AID 602248; in the data active means activation above about 15%;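 further: untransfected CHO-K1 host cells lacking M1 receptor as counterscreen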
CHO-K1 Ca antag – counter-screen for M1 antagonists: effect in parental CHO-K1 cells. ATP-induced calcium, Fluo-8 fluorescence. inhibition, % at 3 µM. 360,000 tested, 0.6% active. AID 602250;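 active means inhibition above a per-plate cutoff, the plate's mean sample inhibition plus 3 SD, cut at about 24% in these data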;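 further: 0% = DMSO plus EC80 ATP and 100% = DMSO alone without ATP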
M1 antag – human CHRM1 antagonism | P11229 | CHO-K1 hM1, Fluo-8 calcium fluorescence, ACh EC80 antagonist | inhibition, % at 3 µM | 360,000 tested, 1.3% active | AID 588852;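 active means percent inhibition above its own plate's cutoff, namely the mean of that plate's compound wells plus 3 SD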;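 further: peak over basal fluorescence ratio during 140 s after agonist addition; 0% = ACh EC80 plus DMSO and 100% = DMSO alone without agonist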
M1 ag – human M1 muscarinic receptor agonism; P11229; CHO-K1 hM1, Fluo-8 calcium fluorescence, agonist mode; 0% DMSO, 100% acetylcholine EC100; activation, % at 3 µM; 360,000 tested, 0.33% active; AID 588814;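 active means activation above the run's mean compound activation plus 3 SD, cut at about 16% in these data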;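 further: peak over basal fluorescence ratio within a 140 s kinetic read after compound addition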
M1 PAM parental – M1 PAM counterscreen hit in parental CHO-K1 cells | ATP EC20, Fluo-8 calcium fluorescence; 0% at ATP EC20, 100% at ATP max | activation, % at 3 µM | 360,000 tested, 0.02% active | AID 602247;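 active means activation above the run cutoff, the mean activation of all test compounds plus 3 SD, cut at about 40% in these data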;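 further: peak over basal fluorescence ratio in a 140 s read after ATP addition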
The depositor's hits bear a star. Rows were chosen to be rich in hits. Some 2.3% of all compounds tested hit in one or more screens of this group.

SMILES | CHRM1 PAM | M1 ag parental | CHO-K1 Ca antag | M1 antag | M1 ag | M1 PAM parental
CCc1nc2ccc(C(=O)NCc3ccc(OC)cc3)cn2c1N(C)Cc1ccc(OC)cc1 | -18.2 | 1.9 | 2.5 | 15.3 | -8.2 | -0.2
CC(C)(C)OC(=O)NCc1ccc(CNC(=O)c2nc[nH]c2C(=O)NCc2ccc(CNC(=O)OC(C)(C)C)cc2)cc1 | -2.6 | -0.9 | 29.1* | 2.0 | -1.0 | -18.2
O=C(Nc1nc2c(F)cc(F)cc2s1)C1CC1 | -4.8 | 2.0 | 31.4* | 8.4 | -3.6 | -4.8
CC(C)(C)OC(=O)N1CCC(NC(=O)c2nc[nH]c2C(=O)NCc2ccccc2)CC1 | -4.4 | 0.5 | -10.9 | 3.1 | -11.6 | 9.3
CC1(C)Cc2[nH]c3ccccc3c2C(C)(C)N1 | 4.0 | 3.3 | -11.7 | -5.5 | -8.1 | 3.7
Cc1ccc(NC(=O)COC(=O)CN2C(=O)NC(C)(C)C2=O)cc1S(=O)(=O)N1CCOCC1 | 5.9 | 19.5* | 6.1 | 3.9 | 1.0 | 4.5
CCCOC(=O)c1c(-c2ccccc2)nc(CC)c(C(=O)SCC)c1CCC | 5.6 | 0.5 | -14.2 | -36.4 | 0.4 | 27.7
CCN(CC#CCC1(O)c2ccccc2-c2ccccc21)C(C)C | -22.3 | -0.2 | 1.1 | 71.0* | -6.3 | 2.4
CC(=O)Nc1ccc(S(=O)(=O)NCCc2ccc(S(N)(=O)=O)cc2)cc1 | 9.4 | 0.1 | -3.6 | -9.1 | -0.2 | 12.8
CCCN1CCc2c(sc(NC(=O)C3CCN(S(=O)(=O)c4cccs4)CC3)c2C(N)=O)C1 | -23.1 | 0.1 | 28.8* | 53.4* | -7.1 | -36.5
CCOCCCNC(=O)C1c2ccccc2Oc2ccccc21 | 4.9 | 0.8 | -12.6 | -10.2 | -5.5 | 20.4
O=C(Nc1ccn(Cc2ccccc2F)n1)c1ccc(COc2ccc(Br)cc2)cc1 | -21.1 | 7.9 | 9.7 | 32.9* | 1.7 | -8.3
C/C(=C\c1ccccc1)C(=O)Nc1ccc(Cl)cn1 | -8.7 | 1.1 | -7.4 | 31.4* | -8.7 | 17.7
CCOCCn1c(CN2CCN(C)CC2)nc2c1c(=O)n(C)c(=O)n2C | 28.7* | -0.2 | -5.8 | -31.2 | -1.4 | 18.4
Cc1nc(C)c(C(=O)N2CCCC(C(=O)c3cc(F)ccc3F)C2)s1 (stereo not given) | 7.9 | 2.8 | -7.8 | -11.5 | -1.9 | 14.2
O=c1[nH]c(C2CCCN(S(=O)(=O)c3ccccc3)C2)nc2c1nnn2Cc1ccccc1Br (stereo not given) | 9.6 | 0.7 | -7.9 | -7.6 | 0.3 | 6.3
CC(C)Oc1cccc(C(=O)C2CCCN(C(=O)c3cncs3)C2)c1 (stereo not given) | -15.8 | 0.5 | 3.8 | 39.4* | -4.8 | -3.5
CCCSc1ncnc2[nH]ncc12 | 4.9 | -0.1 | 1.9 | -11.0 | -4.2 | 1.0
CCCCNC(=O)C1CCN(Cc2ccc(OCc3ccccc3)c(OC)c2)CC1 | 9.1 | -0.1 | -5.4 | -3.9 | -9.5 | 5.5
Cc1c(N2C(=O)c3ccc4c5c(ccc(c35)C2=O)CC4)c(=O)n(-c2ccccc2)n1C | 7.6 | -0.4 | 4.7 | -12.7 | -4.6 | 7.4
O=C(NCC(c1ccco1)N1CCCCC1)c1ccc(NS(=O)(=O)c2ccc(F)cc2)cc1 (stereo not given) | -14.8 | 0.1 | 1.4 | 14.3 | -6.2 | -7.2
Cc1cc(C)n(C(C)CC(=O)N2CCc3ccccc32)n1 (stereo not given) | -15.8 | 0.6 | -3.9 | 32.6* | -4.8 | 8.8
COc1ccc(CNC(=O)COC(=O)CN2C(=O)C3CC=CCC3C2=O)cc1 (stereo not given) | 26.5* | 0.1 | 2.2 | -24.0 | 3.2 | -4.7
O=C(Cc1c(F)cccc1Cl)NNC(=O)c1ccccc1Cl | 9.1 | 0.4 | -6.2 | -5.8 | -1.5 | 1.8
COc1ccc(-c2cc(C(=O)N(C)Cc3cccc(OC)c3OC)c3ccccc3n2)cc1OC | -8.1 | 6.0 | 3.0 | 12.9 | -2.7 | -16.6
SMILES | CHRM1 PAM | M1 ag parental | CHO-K1 Ca antag | M1 antag | M1 ag | M1 PAM parental
S=C(NCCc1ccccn1)Nc1ccccc1Cl | 10.4 | -0.1 | 27.0* | 1.3 | -5.3 | -15.7
O=C(O)C1C2C=CC(C2)C1C(=O)NCc1ccc(Cl)c(Cl)c1 (stereo not given) | 7.9 | 4.0 | -7.9 | -4.1 | -5.7 | 23.2
COc1cc(/C=N\NC(=O)C2COc3ccccc3O2)cc(OC)c1O (stereo not given) | 7.8 | 20.8* | -3.6 | -11.7 | 0.6 | 15.8
CCc1nnc(SCC(=O)NC2CCCC2)nc1CC | 8.9 | -0.2 | 32.7* | 7.1 | -1.4 | -6.0
Cc1cc(OCC(O)CN2CCc3ccccc3C2)cc(C(C)C)c1 (stereo not given) | -27.8 | 2.4 | 4.2 | 31.7* | -6.1 | -8.7
C=C1SC(Nc2c(C)cccc2C)=NC12CCCCC2 | -25.5 | 0.8 | 3.4 | 65.9* | -7.9 | -5.4
CC(C)OC(=O)/C(C#N)=C\c1cccnc1 | -1.3 | 0.0 | -14.0 | 2.2 | -3.3 | -6.6
N/C(=N\OCc1ccc([N+](=O)[O-])cc1)c1ccncc1 | -5.8 | -0.6 | 29.8* | 6.7 | -2.6 | -9.7
CCOc1ccccc1C(C(=O)NC1CCCCC1)N(C(=O)c1csnn1)C1CC1 (stereo not given) | 21.0 | -0.1 | -13.1 | -12.3 | -0.2 | 3.1
CCN1CCN(c2ccc(NC(=O)c3ccco3)cc2Cl)CC1 | -10.5 | -0.2 | 0.1 | 16.7 | -11.7 | 3.1
Cc1c(NS(=O)(=O)c2cccc(C(=O)N3CCC(C(N)=O)CC3)c2)c(=O)n(-c2ccccc2)n1C | 31.1* | 1.6 | -14.7 | -34.7 | 4.5 | 17.3
CCOC(=O)CN1C(=N)N(c2nc(NC(C)C)nc(OC)n2)CC1=O | 12.7 | -0.4 | -10.5 | -10.9 | -0.9 | -0.8
NCCn1c(-c2ccccc2)cc(C(=O)O)c1-c1ccccc1F | 9.6 | 0.2 | -17.4 | -8.8 | -2.4 | 17.1
Cc1ccccc1C(=O)NNC1CC(=O)N(c2ccc3c(c2)OCCO3)C1=O (stereo not given) | -6.6 | 0.1 | 27.6* | 11.3 | -1.8 | -15.9
Cc1nc(CN2CCN(Cc3nc(C(c4ccccc4)c4ccccc4)no3)CC2)cs1 | -31.9 | -0.2 | 2.6 | 65.3* | -12.6 | 6.4
CN1CCN(C(=O)Nc2ccc3c(c2)N(C)C(=O)c2ccccc2S3)CC1 | 8.9 | 0.4 | -17.8 | -12.0 | -6.8 | 4.9
Cc1cc(C)cc(NC(=O)Nc2ccc(-n3ccc(C(F)(F)F)n3)cc2)c1 | -9.0 | 3.1 | 14.5 | 17.8 | -0.7 | -12.7
COc1cccc(-c2nc(-c3ccc4c(c3)-c3ccccc3S4(=O)=O)c(-c3ccccc3)[nH]2)c1OC | 1.8 | -0.7 | 27.3* | 5.3 | 1.6 | -8.7

Screening results deposited in PubChem BioAssay by The Scripps Research Institute Molecular Screening Center.
